Records with an inconclusive call do not appear. Calls of active or inactive are those of the source. How the calls were made is not given here.
Test: caspase-3/7 apoptosis induction in SNB-75, late-stage follow-up, mechanism study for HRAS target identification, cell-based, caspase 3/7 luminescence, several timepoints, dry powder (AID 720629)
Details: max activity: measured here: caspase 3/7, timepoint 1, at 0.0003 µM, stronger effect = higher value unless noted

| SMILES | max activity | outcome |
| --- | --- | --- |
| CCC(=O)N(c1ccc(OC)c(Cl)c1)C(C(=O)NCCc1ccccc1)c1cccs1 (centres undefined) | -24.1% [measured here: caspase 3/7, timepoint 1, at 0.0001 µM, stronger effect = higher value] | inactive |
| C#CCCCC(=O)NCCOCCOCCOc1ccc(N(C(=O)CCl)C(C(=O)NCCc2ccccc2)c2cccs2)cc1Cl (centres undefined) | -28.3% | inactive |

— PubChem BioAssay AID720629 (Broad Institute, 2013)
